This is a sample that favours compounds with a hit; in the whole collection about 7.3% have one here.
ELG1 genotox: genotoxicity induction in ELG1-luciferase HEK293T cells. 330,000 compounds, 1.3% hits. HEK293T ELG1-luciferase reporter, luminescence, 16 h. Potency, µM (titrated, usually from 46 µM), actives largely listed as activators. AID 504466; also: nearly all actives have a fitted effect of over 60% in size
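Quantitative HTS format in 1536-well plates. HEK293T ELG1-luciferase reporter cells receive test compound and are incubated 16 hr at 37 °C, 5% CO2; ONE-Glo added, 30 min room temperature, then luminescence read.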
SMN2 splice enh: increases expression of the SMN2 splice variant; HEK293 SMN2-luciferase splicing reporter, luminescence, 30-36 h; Potency, µM (series often up to 46.1 µM), usual class: activators; 210,000 compounds, 2.8% hits; AID 1458; also: nearly all actives have a fitted effect of over 55% in size
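HEK293 cells carry an SMN2 […]–luciferase reporter in which exon 7 inclusion puts luciferase in frame. Cells were plated 10-12 h before compound addition, then incubated 30-36 h at 37C. ONE-Glo luminescence was read; sodium butyrate at 4.5 mM final served as control.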
Rab9 prom act: activates the Rab9 promoter; Huh7 Rab9 promoter-luciferase reporter, luminescence, 24 h; AID 485297; 320,000 compounds, 2.8% hits; Potency, µM (titrated, usually from 9.22 µM), usual class: activators; also: nearly all actives have a fitted effect of over 60% in size
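Luminescence from Amplite-detected luciferase (10 minutes, ambient) reports Rab9 promoter activation. Before that, stable Rab9-luciferase Huh7 cells (1500/well, reduced-serum OP-MEM I plus 10% FBS) were exposed to compound for 24 hours at 37C.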
FLuc modulator: firefly luciferase modulation, counter-screen for miR-21 project; P08659; 360,000 compounds, 6.9% hits; Potency, µM (highest dose often 57.5 µM), most hits filed as inhibitors; purified FLuc, Km substrates, luminescence inhibition; also: nearly all actives have a fitted effect of over 55% in size
Target sequence (P08659 whole entry, looked up): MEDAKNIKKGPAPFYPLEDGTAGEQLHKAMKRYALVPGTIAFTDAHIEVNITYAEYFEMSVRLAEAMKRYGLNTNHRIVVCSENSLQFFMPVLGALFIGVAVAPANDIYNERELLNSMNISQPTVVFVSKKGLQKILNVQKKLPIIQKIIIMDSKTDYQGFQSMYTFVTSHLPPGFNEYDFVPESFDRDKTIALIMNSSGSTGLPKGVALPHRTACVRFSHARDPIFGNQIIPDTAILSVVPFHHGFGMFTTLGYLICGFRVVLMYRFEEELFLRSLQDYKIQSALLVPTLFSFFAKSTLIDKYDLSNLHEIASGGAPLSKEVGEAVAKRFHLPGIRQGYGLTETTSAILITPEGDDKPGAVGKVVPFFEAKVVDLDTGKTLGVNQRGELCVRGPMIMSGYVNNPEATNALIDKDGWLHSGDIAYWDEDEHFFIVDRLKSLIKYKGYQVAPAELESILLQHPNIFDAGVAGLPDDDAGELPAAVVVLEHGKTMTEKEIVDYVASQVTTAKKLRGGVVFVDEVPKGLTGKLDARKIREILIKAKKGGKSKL
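Purified P. pyralis luciferase, 10 nM final, with Km-level 10 uM D-luciferin and 10 uM ATP in 50 mM Tris acetate pH 7.5, 10 mM Mg acetate, 0.01% Tween-20, 0.05% BSA; 6-point qHTS titration about 60 µM downward; luminescence read.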
KinaseGlo FLuc: blocks Kinase-Glo luciferase, a counter-screen artifact. Kinase-Glo luciferase, ATP luminescence, 8 min. Potency, µM (titrated, usually from 38.3 µM), actives largely listed as inhibitors. 200,000 compounds, 0.28% hits. AID 1379; also: nearly all actives have a fitted effect of over 60% in size
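Recombinant Kinase-Glo luciferase, 10 uM ATP (linear range), luciferin; imidazole pH 7.2 / KCl / MgCl2 / Tween / BSA buffer; 8 min RT; luminescence.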
NPC1 prom act: activates the NPC1 promoter; Huh7 NPC1 promoter luciferase reporter, 24 h; 320,000 compounds, 2.4% hits; AID 485313; Potency, µM (highest dose often 9.22 µM), hits mostly activators; also: nearly all actives have a fitted effect of over 60% in size
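Luminescence read-out of NPC1 promoter-driven luciferase in stably transfected Huh7 cells; compounds delivered in DMSO and left 24 h at 37C, 5% CO2, qHTS titration format.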
Hits are given with their value; 0 = inactive; ? = inconclusive; - = no result given; [ ] = another dose, or the depositor's remark. Calls follow the shape of the dose curve; as a rule, active = well fitted curve in the direction sought with a large enough effect; inconclusive = small, poorly fitted or top-dose-only effect, or another doubt; inactive = no such curve, though single readings can be large; an effect the other way counts as inactive or inconclusive.

SMILES | ELG1 genotox | SMN2 splice enh | Rab9 prom act | FLuc modulator | KinaseGlo FLuc | NPC1 prom act
COc1ccc(C(=O)Nc2ccc(SC(F)F)cc2)cc1 | ? | ? | 0.794µM | 3.01µM | 0 | 2.24µM
CN(C)c1ccc(/C=N/NC(=O)c2cccc(C(=O)N/N=C/c3ccc(N(C)C)cc3)n2)cc1 | 0 | 0 | 0 | ? | 0 | 0
O=C(CCCc1ccccc1)NCCC1=CCCCC1 | 0 | 0 | 0 | 23.9µM | 0 | 0
Cc1ccccc1C(=O)Nc1nc2c(s1)CC(C(C)(C)C)CC2 (stereo unspecified) | - | - | - | 6µM | - | -
COc1ccc(NS(=O)(=O)c2cccc(NC(=O)COc3ccc(OC)cc3)c2)cc1 | 0 | - | 0 | 16.9µM | - | 0
O=C(c1ccc(CS(=O)c2ccccc2Cl)o1)N1CCOCC1 (stereo unspecified) | 0 | - | 0 | 0 | - | 0
COc1ccccc1Nc1nc(-c2ccc3c(c2)NC(=O)CO3)cs1 | 0 | 0 | 0 | ? | 0 | 0
COc1ccc(NC(=O)Nc2ccc3nonc3c2)cc1 | 0 | - | 3.5µM | ? | - | ?
COc1ccc(-c2c[n+]3c(n2-c2ccccc2)SCC3)cc1OC | 0 | 0 | 0 | 0 | 0 | 0
Cc1nnc(SCc2cc(=O)[nH]c(N3CCN(C)CC3)n2)s1 | 0 | 0 | 0 | 0 | 0 | 0
COc1cccc(/C=N/Nc2nc(-c3cccnc3)nc3ccccc23)c1 | 0 | - | 0 | 1.5µM | - | 0
O=[N+]([O-])c1cccnc1NCCc1ccccc1 | ? | - | 3.2µM | 11µM | - | ?
O=C(Nc1ccc2c(c1)OCCO2)c1ccc(Br)cc1 | ? | - | 1.3µM | 1.1µM | - | 2.5µM
O=C(c1ccco1)N1CCC2(CC1)CN(Cc1cc(C(F)(F)F)cc(C(F)(F)F)c1)C2 | - | 0 | - | - | 0 | -
COc1cccc(CNc2ccc(N3CCCCC3)cc2)c1OC | 0 | 0 | 0 | ? | 0 | ?
c1ccc(-c2nc(C3CCCCC3)no2)cc1 | 21µM | 0 | 0 | 17µM | 0 | 0
CCOC(=O)Cn1nc(Cc2ccccc2)c2ccccc2c1=O | 0 | 0 | 0 | 0 | 0 | 0
COc1cc(/C=C/C(=O)OCC(=O)Nc2ccc3c(c2)OCO3)ccc1O | 0 | - | - | - | - | -
C#CCn1cccc(C(=O)Nc2ccc(OC)cc2)c1=O | 0 | - | 0[1.84 µM] | 19µM | - | 0
Nc1ccc2nc(SCC(=O)Nc3ccc(N4CCOCC4)c(Cl)c3)sc2c1 | ? | 0 | 0 | ? | 0 | 0
Cc1ccc(Cn2cccc(NC(=O)c3ccco3)c2=O)cc1 | 0 | 0 | ? | 15µM | 0 | 0
CCCC1(C)Nc2ccccc2-c2nc3ccccc3n21 (stereo unspecified) | 0 | 0 | ? | 19µM | 0 | 0
NC(=O)C1CCCN(C(=O)c2ccc(-c3cccc(Cl)c3Cl)o2)C1 (stereo unspecified) | ? | - | ? | 9.5µM | - | ?
COc1ccc(N(C(=O)c2ccc(C)cc2)S(=O)(=O)c2ccc(Cl)cc2)cc1 | - | 0 | - | 0 | - | -
O=C(CCN1C(=O)NC2(CCCC2)C1=O)Nc1ccc(-c2nc3ccccc3s2)cc1 | ? | - | 0.45µM | - | - | 0.89µM
SMILES | ELG1 genotox | SMN2 splice enh | Rab9 prom act | FLuc modulator | KinaseGlo FLuc | NPC1 prom act
COc1ccc(Cl)cc1NC(=O)COC(=O)C1CC1 | 0 | - | 0 | - | - | 0
CN(C(=O)C1CCOC1)c1nnc(-c2ccccn2)s1 (stereo unspecified) | 21µM | 0 | ? | 15µM | 0 | 0
Cc1ccc(O)c(-c2cc3ccccc3[nH]2)c1 | 0 | 0 | 0 | 26.9µM | 0 | 0
CCC(C(=O)OCC(=O)Nc1ccc(F)cc1)c1ccccc1 (stereo unspecified) | 0 | - | 0 | 0 | - | 0
Cc1cc(-c2nnc(CSc3nnc(NC(=O)c4ccc(C(C)(C)C)cc4)s3)o2)ccc1[N+](=O)[O-] | ? | - | ? | 1.7µM | - | 2.5µM
Cc1cnc(NC(=O)CSc2ncn(-c3ccccc3)n2)s1 | 0 | 0 | 0 | 0 | 0 | 0
CC1(C(=O)OCC(=O)Nc2ccccc2)CC1(Cl)Cl (stereo unspecified) | 0 | 0 | ? | 17µM | 0 | ?
CC(C)C(=O)N/N=C/c1ccc(OCc2ccccc2)cc1 | 0 | 0 | 0 | 0 | 0 | 0
O=C(N/N=C/c1ccccc1)c1sccc1OCc1ccc(F)cc1 | 0 | 0 | 0 | 19µM | 0 | 0
CCCN1C(=O)c2[nH]nc(-c3ccccc3O)c2C1c1cccc(OCc2ccccc2)c1 (stereo unspecified) | - | 0 | - | 0 | - | -
O=C1Nc2ccccc2SC1c1ccccc1 (stereo unspecified) | 0 | - | 0 | 0 | - | 0
N#CC(C#N)=C1C=CC=CN1/C(=C\c1ccccc1)C(=O)c1cccs1 | 0 | 0 | 0 | 19µM | 0 | 0
Cc1ccc(C)c(S(=O)(=O)Nc2ccc(-n3cnnn3)cc2)c1 | 0 | - | - | - | - | -
CC(=O)Nc1ccc(NC(C)=O)s1 | 0 | 0 | 0 | 0 | 0 | 0
Cc1ccc(C(=O)OCc2cc3ccccc3[nH]c2=O)cc1 | 0 | 0 | 0 | 0 | 0 | 0
Cn1c(-c2ccccc2)cc(=O)c2ccccc21 | 0 | 0 | 0 | 0 | 0 | 0
Nc1nc2ccc(S(=O)(=O)c3ccc4nc(N)sc4c3)cc2s1 | 0 | 0 | 0 | 0 | 0 | 0
COc1cccc(Cn2cccc(NC(=O)Nc3ccc(C#N)cc3)c2=O)c1 | 0 | 0 | 0 | ? | 0 | 0
O=C(NC(=S)Nc1ccc2c(c1)OCO2)c1ccc(Cl)cc1 | ? | 13µM | 2.2µM | ? | 0 | 4µM
O=C(O)CCN1C(=O)C2C3c4ccccc4C(c4ccccc43)[C@@H]2C1=O (stereo partly specified) | 0 | - | 0 | 0 | - | 0
COC(=O)c1ccc(C(=O)N=c2sccn2C)cc1 | ? | - | 2.8µM | 15µM | - | 2.8µM
COc1ccc(Cc2nc(-c3ccccc3)no2)cc1 | 16µM | ? | ? | 15µM | 0 | ?
CCc1ccc(C(=O)NC(=S)Nc2ccc3c(c2)OCCO3)cc1 | ? | 11µM | 4µM | 6µM | 0 | 2.8µM
CCN(CC)c1ccc(/C=N/Nc2nn[nH]n2)cc1 | 0 | - | 0 | 17µM | - | 0
CC(=O)Oc1cccc(N2C(=O)C3C(C2=O)C2C=CC3C23CC3)c1 (stereo unspecified) | 0 | 0 | 0 | 0 | 0 | 0
CCc1c(C(=O)N/N=C/c2ccc(OCc3ccc(F)cc3)c(OC)c2)nnn1-c1nonc1N | 0 | - | 0 | 0 | - | 0
Cc1ccc(OCCCN2C(=O)C(=O)c3cccc(C)c32)cc1 | 0 | 0 | 0 | 24µM | 0 | 0
COCCCNc1ncnc2nc[nH]c12 | 0 | 0 | 0 | 0 | 0 | 0

Assay outcomes as filed in PubChem.
